The results in this text go back to PubChem BioAssay (NCATS).

Structures are written as SMILES. Results filed as inconclusive are left out. Entries that show only a call come without a potency. Active and inactive are the calls of the source. Calls come from the whole dose curve; as a rule, active = well fitted curve in the direction sought with a large enough effect; inconclusive = small, poorly fitted or top-dose-only effect, or another doubt; inactive = no such curve, though single readings can be large; an effect the other way counts as inactive or inconclusive.

The first assay has as its target Aldehyde dehydrogenase, mitochondrial (Homo sapiens) (UniProt P05091). Briefly: qHTS for Inhibitors of the Aldehyde Dehydrogenase Family (ALDH2) Primary screen (AID 2061308). Note: nearly all actives have a fitted effect of over 55% in size. The settings on record: ALDH2 enzyme inhibition qHTS, 1536-well; series mostly up to 56 µM. In general terms: In qHTS, concentration-response curves come from the screen itself.
For `COC(=O)c1cc2c(C(F)(F)F)cc(-c3ccccc3)cc2n1O`, the Potency entry is “inactive”.
Still for that read-out and setting: with `CC(C)(C)OC(=O)NCC(=O)NNC(=O)c1cc2ccccc2[nH]1` the entry was “inactive”; with `O=[S+]([O-])(c1c(F)cccc1F)N1CCN([S+](=O)([O-])c2cccc3nonc23)CC1`, “inactive”; with `CCCn1c(C)nc2c(NCCN(C(C)C)C(C)C)nc(C)nc21`, “inactive”.
Same read-out and setting: then `Fc1cccc(Nc2nc(-c3ccncc3)nc3ccccc23)c1`, with “inactive”; and `Cc1ccc(-c2cc(C(=O)Nc3ccc(C(=O)O)cc3)c3ccccc3n2)cc1C`, with “inactive”; and `COc1ccc(C2c3c(n(CCc4ccccc4)cnc3=N)Oc3ccc4ccccc4c32)cc1OC` (stereo not given), with “inactive”.
Still for that read-out and setting: then `Cc1ccnc(NC(=S)N2CCc3ccccc3C2)c1`, with “inactive”; and `COc1ccc(C2Nc3ccccc3C(=O)N2Cc2ccco2)cc1COc1ccccc1C` (stereo not given), with “inactive”.
`CC(C)(C)OC(=O)n1c2ccsc2c2cnn(Cc3ccccc3F)c(=O)c21`: the Potency result was “inactive”.
Same read-out and setting: with `Cc1ccc(NS(=O)(=O)c2cc3c(cc2/C=C/c2ccccc2)NC(=O)CO3)cc1C` the entry was “inactive”; with `O=C1CCCC2CC(Nc3nc4ccccc4o3)CC(c3ccccc3)C12` (stereo not given), “inactive”; with `Cc1cc(NS(=O)(=O)c2ccc(NC(=O)Cc3ccc(Cl)c(Cl)c3)cc2)on1`, “inactive”.
Turning to `O=C(Nc1cccc(C(F)(F)F)c1)c1cccs1`, the Potency result was “inactive”.
The same measure, in the same setting: with `N#CC1=C(NC=NCc2ccccc2)Oc2ccc3ccccc3c2C1c1ccccc1` (stereo not given) the entry was “inactive”; with `Cc1c([S+](=O)([O-])N2CCN([S+](=O)([O-])c3c(F)cccc3F)CC2)sc2ccc(Cl)cc12`, “inactive”; with `C=C1CCC2C(C)(C(=O)OC)CCCC2(C)C1CCC1=CCOC1=O` (stereo not given), “inactive”.
Same read-out and setting: with `Cc1cc(C)nc(NC(=S)N2CCN(c3ccc(Cl)c(Cl)c3)CC2)c1` the entry was “inactive”; with `C[C@H]1CC[C@@]2(OC1)O[C@H]1CC3[C@@H]4CC[C@@H]5C[C@@H](O[C@@H]6O[C@H](CO)[C@@H](O[C@@H]7O[C@@H](C)[C@H](O)[C@@H](O)[C@H]7O)[C@H](O)[C@H]6O[C@@H]6O[C@H](CO)[C@@H](O)[C@H](O)[C@H]6O)CC[C@]5(C)C4CC[C@]3(C)[C@H]1[C@@H]2C` (stereo not given in full), “inactive”.
`CC(C)(NC(=O)Nc1ccccc1Cl)C(=O)N1CCC(C(=O)O)CC1`: the Potency entry was “inactive”.
On the same count and under the same terms, then `Nc1ccc(S(=O)(=O)N2CCN(S(=O)(=O)c3ccc4c(c3)OCCO4)CC2)cc1`, with “inactive”; and `O=C(Nc1ccc(-c2nc3ccccc3[nH]2)cc1)Nc1ccc2c(c1)OCCO2`, with “inactive”.
For `Cc1cnc(N2CCC(C(N)=O)CC2)nc1-c1cccc(N(C)C)c1`, the Potency result is “inactive”.
As to `Cn1ccc2cc(-c3ccc4ncnc(NCc5ccc6c(c5)OCO6)c4c3)ccc21`, the Potency result is “inactive”.
Same read-out and setting: with `O=C(Nc1cc(C(F)(F)F)cc(C(F)(F)F)c1)Nc1nnc(-c2ccncc2)s1` the entry was “inactive”; with `C=CCNc1oc(-c2ccc(F)cc2)nc1C#N`, “inactive”.
On the same count and under the same terms, with `FC(F)(F)c1ccccc1-c1nc(NCc2ccc(-c3ccc4ccccc4c3)cc2)c2ccccc2n1` the entry was “inactive”.
Same read-out and setting: with `CC1=C[C@@H]2[C@H]3[C@@H]4O[C@@](C)(CC[C@H]4O)[C@H]3CC(=O)[C@]23C(=O)N[C@@H](CC(C)C)[C@@H]3[C@@H]1C` the entry was “inactive”; with `Cc1ccc(NC(=O)c2ccncc2NS(=O)(=O)c2ccc(C)cc2)cc1`, “inactive”; with `CCOc1ccccc1-c1nnc2n1N=C(c1cc(OC)cc(OC)c1)CS2`, “inactive”.
For `COc1cc2ncnc(N(C)Cc3cccs3)c2cc1-c1ccc2c(c1)OCO2`, the Potency entry is “inactive”.
On the same count and under the same terms, with `O=C(Nc1ccc(Cl)cc1)Nc1nnc(-c2ccncc2)s1` the entry was “inactive”; with `Cc1c(C(O)(c2ccccc2)c2ccccc2)[n+]2ccccc2n1C`, “inactive”; with `COc1cccc(CNc2ccc(S(=O)(=O)Nc3nccs3)cc2)c1`, “inactive”.
Still for that read-out and setting: then `CN(C)c1ccc(C2N=C(Nc3nc4ccccc4o3)NC3=C2C(=O)CCC3)cc1` (stereo not given), with “inactive”; and `CC(=O)Nc1cccc(S(=O)(=O)Nc2ccc(C)c(C)c2)c1`, with “inactive”.
On the same count and under the same terms, with `Cc1cc2c(s1)c1cnn(Cc3c(Cl)cccc3Br)c(=O)c1n2C` the entry was “inactive”.
On to `CCCn1c(C)nc2c(NC(C)CN(C)C)nc(C)nc21` (stereo not given), for which the Potency entry is “inactive”.
Still for that read-out and setting: then `Cc1cc(NS(=O)(=O)c2ccc(NC(=O)c3ccc(Cl)c(Cl)c3)cc2)no1`, with “inactive”; and `O=C(CN1C(=O)N/C(=C\c2cccn2-c2cccc(C(=O)O)c2)C1=O)Nc1cccc(F)c1`, with “inactive”.

A further assay addresses Retinaldehyde dehydrogenase 3 (Homo sapiens) (UniProt P47895). Put plainly: qHTS for Inhibitors of the Aldehyde Dehydrogenase Family (ALDH1A3) Primary screen (AID 2061315). Particulars: ALDH inhibition qHTS; series mostly up to 56 µM.
Turning to `COC(=O)c1cc2c(C(F)(F)F)cc(-c3ccccc3)cc2n1O`, the Potency entry was “inactive”.
Same read-out and setting: then `CC(C)(C)OC(=O)NCC(=O)NNC(=O)c1cc2ccccc2[nH]1`, with “inactive”.
Consider `O=[S+]([O-])(c1c(F)cccc1F)N1CCN([S+](=O)([O-])c2cccc3nonc23)CC1`, for which the Potency result was “inactive”.
Consider `CCCn1c(C)nc2c(NCCN(C(C)C)C(C)C)nc(C)nc21`, for which the Potency result was “inactive”.
Same read-out and setting: then `Fc1cccc(Nc2nc(-c3ccncc3)nc3ccccc23)c1`, with “inactive”; and `Cc1ccc(-c2cc(C(=O)Nc3ccc(C(=O)O)cc3)c3ccccc3n2)cc1C`, with “inactive”.
Turning to `COc1ccc(C2c3c(n(CCc4ccccc4)cnc3=N)Oc3ccc4ccccc4c32)cc1OC` (stereo not given), the Potency result is “inactive”.
As for `Cc1ccnc(NC(=S)N2CCc3ccccc3C2)c1`, the Potency result was “inactive”.
Regarding `COc1ccc(C2Nc3ccccc3C(=O)N2Cc2ccco2)cc1COc1ccccc1C` (stereo not given), the Potency entry was “inactive”.
Still for that read-out and setting: with `CC(C)(C)OC(=O)n1c2ccsc2c2cnn(Cc3ccccc3F)c(=O)c21` the entry was “inactive”; with `Cc1ccc(NS(=O)(=O)c2cc3c(cc2/C=C/c2ccccc2)NC(=O)CO3)cc1C`, “inactive”.
On the same count and under the same terms, then `O=C1CCCC2CC(Nc3nc4ccccc4o3)CC(c3ccccc3)C12` (stereo not given), with “inactive”; and `Cc1cc(NS(=O)(=O)c2ccc(NC(=O)Cc3ccc(Cl)c(Cl)c3)cc2)on1`, with “inactive”; and `O=C(Nc1cccc(C(F)(F)F)c1)c1cccs1`, with “inactive”.
Still for that read-out and setting: then `N#CC1=C(NC=NCc2ccccc2)Oc2ccc3ccccc3c2C1c1ccccc1` (stereo not given), with “inactive”; and `Cc1c([S+](=O)([O-])N2CCN([S+](=O)([O-])c3c(F)cccc3F)CC2)sc2ccc(Cl)cc12`, with “inactive”.
With `C=C1CCC2C(C)(C(=O)OC)CCCC2(C)C1CCC1=CCOC1=O` (stereo not given), the Potency entry is “inactive”.
Still for that read-out and setting: then `Cc1cc(C)nc(NC(=S)N2CCN(c3ccc(Cl)c(Cl)c3)CC2)c1`, with “inactive”; and `C[C@H]1CC[C@@]2(OC1)O[C@H]1CC3[C@@H]4CC[C@@H]5C[C@@H](O[C@@H]6O[C@H](CO)[C@@H](O[C@@H]7O[C@@H](C)[C@H](O)[C@@H](O)[C@H]7O)[C@H](O)[C@H]6O[C@@H]6O[C@H](CO)[C@@H](O)[C@H](O)[C@H]6O)CC[C@]5(C)C4CC[C@]3(C)[C@H]1[C@@H]2C` (stereo not given in full), with “inactive”; and `CC(C)(NC(=O)Nc1ccccc1Cl)C(=O)N1CCC(C(=O)O)CC1`, with “inactive”.
For the molecule `Nc1ccc(S(=O)(=O)N2CCN(S(=O)(=O)c3ccc4c(c3)OCCO4)CC2)cc1`, the Potency entry is “inactive”.
Regarding `O=C(Nc1ccc(-c2nc3ccccc3[nH]2)cc1)Nc1ccc2c(c1)OCCO2`, the Potency result was “inactive”.
The same measure, in the same setting: then `Cc1cnc(N2CCC(C(N)=O)CC2)nc1-c1cccc(N(C)C)c1`, with “inactive”; and `Cn1ccc2cc(-c3ccc4ncnc(NCc5ccc6c(c5)OCO6)c4c3)ccc21`, with “inactive”; and `O=C(Nc1cc(C(F)(F)F)cc(C(F)(F)F)c1)Nc1nnc(-c2ccncc2)s1`, with “inactive”.
Same read-out and setting: with `C=CCNc1oc(-c2ccc(F)cc2)nc1C#N` the entry was “inactive”; with `FC(F)(F)c1ccccc1-c1nc(NCc2ccc(-c3ccc4ccccc4c3)cc2)c2ccccc2n1`, “inactive”; with `CC1=C[C@@H]2[C@H]3[C@@H]4O[C@@](C)(CC[C@H]4O)[C@H]3CC(=O)[C@]23C(=O)N[C@@H](CC(C)C)[C@@H]3[C@@H]1C`, “inactive”.
Same read-out and setting: then `Cc1ccc(NC(=O)c2ccncc2NS(=O)(=O)c2ccc(C)cc2)cc1`, with “inactive”; and `CCOc1ccccc1-c1nnc2n1N=C(c1cc(OC)cc(OC)c1)CS2`, with “inactive”; and `COc1cc2ncnc(N(C)Cc3cccs3)c2cc1-c1ccc2c(c1)OCO2`, with “inactive”.
Take `O=C(Nc1ccc(Cl)cc1)Nc1nnc(-c2ccncc2)s1`: the Potency entry was “inactive”.
On the same count and under the same terms, with `Cc1c(C(O)(c2ccccc2)c2ccccc2)[n+]2ccccc2n1C` the entry was “inactive”; with `COc1cccc(CNc2ccc(S(=O)(=O)Nc3nccs3)cc2)c1`, “inactive”.
`CN(C)c1ccc(C2N=C(Nc3nc4ccccc4o3)NC3=C2C(=O)CCC3)cc1` (stereo not given): the Potency entry was “inactive”.
Still for that read-out and setting: with `CC(=O)Nc1cccc(S(=O)(=O)Nc2ccc(C)c(C)c2)c1` the entry was “inactive”; with `Cc1cc2c(s1)c1cnn(Cc3c(Cl)cccc3Br)c(=O)c1n2C`, “inactive”.
Still for that read-out and setting: then `CCCn1c(C)nc2c(NC(C)CN(C)C)nc(C)nc21` (stereo not given), with “inactive”; and `Cc1cc(NS(=O)(=O)c2ccc(NC(=O)c3ccc(Cl)c(Cl)c3)cc2)no1`, with “inactive”; and `O=C(CN1C(=O)N/C(=C\c2cccn2-c2cccc(C(=O)O)c2)C1=O)Nc1cccc(F)c1`, with “inactive”.
